Test results as given in PubChem BioAssay AID588358 (NMMLSC, 2011).
Hit rate of the full screen: of about 310,000 compounds, about 1,500 (0.48%) were called active. The full list was thinned out, with actives kept by preference. Unmarked numbers belong to inactive results.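 Rule for the calls: active = binding more than 3 SD below its plate's average and above zero; inconclusive = below that plate limit but binding exactly zero; inactive = the rest.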

Each molecule was assayed against Desmoglein-3 (Homo sapiens) (UniProt P32926) (assay: blockers of anti-DSG3 scFv binding – biochemical, bead-based, flow cytometry, scFv-GFP, primary screen (AID 588358;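 note: hits lower antibody fragment binding to DSG3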)). Conditions: DSG3-coupled beads, at 10 µM, active compounds read low.
Chain of Desmoglein-3 (Homo sapiens) (P32926 whole entry, looked up, the tested form may be a part): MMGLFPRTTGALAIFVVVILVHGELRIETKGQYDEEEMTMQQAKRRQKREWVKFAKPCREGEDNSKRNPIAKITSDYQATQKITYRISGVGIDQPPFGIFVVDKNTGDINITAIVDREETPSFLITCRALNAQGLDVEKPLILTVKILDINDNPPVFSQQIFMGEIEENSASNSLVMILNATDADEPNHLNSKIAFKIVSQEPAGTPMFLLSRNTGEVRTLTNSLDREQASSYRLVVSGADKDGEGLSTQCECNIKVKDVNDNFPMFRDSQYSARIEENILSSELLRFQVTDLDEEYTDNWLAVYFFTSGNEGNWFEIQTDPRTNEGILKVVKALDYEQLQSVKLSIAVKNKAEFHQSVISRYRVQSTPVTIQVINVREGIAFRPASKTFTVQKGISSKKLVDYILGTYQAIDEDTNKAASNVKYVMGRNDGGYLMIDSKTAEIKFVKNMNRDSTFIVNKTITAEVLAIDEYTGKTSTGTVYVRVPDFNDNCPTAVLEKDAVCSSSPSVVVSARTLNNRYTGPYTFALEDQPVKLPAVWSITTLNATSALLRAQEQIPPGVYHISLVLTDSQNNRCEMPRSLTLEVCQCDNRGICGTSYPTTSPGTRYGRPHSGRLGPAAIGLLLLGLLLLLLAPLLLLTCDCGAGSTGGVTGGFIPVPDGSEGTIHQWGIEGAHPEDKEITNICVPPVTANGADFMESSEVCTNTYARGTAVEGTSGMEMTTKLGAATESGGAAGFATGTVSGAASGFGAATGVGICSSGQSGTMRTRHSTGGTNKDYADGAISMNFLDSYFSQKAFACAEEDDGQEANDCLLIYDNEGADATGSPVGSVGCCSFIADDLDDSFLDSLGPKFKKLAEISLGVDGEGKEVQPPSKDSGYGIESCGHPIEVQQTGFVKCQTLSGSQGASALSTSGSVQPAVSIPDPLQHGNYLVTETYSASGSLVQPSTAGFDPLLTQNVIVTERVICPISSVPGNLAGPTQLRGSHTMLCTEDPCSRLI
In the case of `CCOC(=O)c1sc(NC(=O)C(CC)Sc2nccn2C)nc1C` (centres undefined), the binding (percent of control) is reported as 83.3% (active).
`C=CCn1c2ccccc2c2nnc(SC(CC)C(=O)Nc3nc(C)c(C(=O)OCC)s3)nc21` (centres undefined) gave a binding (percent of control) of 93.3%.
With `O=C(C1=C(O)C(=O)N(Cc2ccccc2)C1c1cccnc1)c1ccco1` (centres undefined) the binding (percent of control) was 64.8% (active).
`CCOC(=O)C(=Cc1ccccc1)C(=O)c1ccccc1` gave a binding (percent of control) of 106%.
For `CN(CC(=O)Nc1ccccc1[N+](=O)[O-])Cc1ccc(Br)cc1`, the binding (percent of control) was 104% (active).
`CCCCN1C(=O)C(CC(=O)NC(c2ccccc2)c2ccccc2)CC(C(=O)N2CCOCC2)=C1C` (centres undefined) was tested, and the binding (percent of control) was 102%.
Work on `CCOc1ccc(NS(=O)(=O)c2ccc(C(=O)NCC3CCCO3)cc2)cc1` (centres undefined) yielded a binding (percent of control) of 100%.
`COc1ccc(-n2cc(CN(C)Cc3n[nH]c(=O)[nH]3)c(-c3cccc(F)c3)n2)cc1` showed a binding (percent of control) of 103%.
`COCCn1cnc2c1c(=O)n(Cc1ccc(Br)cc1)c(=O)n2Cc1ccccc1` gave a binding (percent of control) of 125%.
Molecule `CC1C(=O)N(Cc2cn(CC3CCCCC3)nn2)CCS(=O)(=O)N1Cc1ccc(-c2cccc(N(C)C)c2)cc1` (centres undefined) has a binding (percent of control) of 101%.
`O=C(COC(=O)CCc1c[nH]c2ccccc12)Nc1cccc(Cl)c1` was tested, and the binding (percent of control) was 102%.
For `COc1ccc(N2CCN(c3ccc([N+](=O)[O-])cc3Cl)CC2)cc1`, the binding (percent of control) was -9.48% (active).
`O=Nc1c(O)cc(O)c2ccccc12` gave a binding (percent of control) of 104%.
`CC(=O)Nc1cccc(Nc2nc(-c3cccs3)nc3ccccc23)c1` was tested, and the binding (percent of control) was 64.6% (active).
`Cc1ccc(C(=O)N[C@H](C(=O)N2CCN(c3ncccn3)CC2)C(C)C)cc1` was tested, and the binding (percent of control) was 96.6%.
`COC(=O)c1sccc1NC(=O)c1cc(OC)c(OC)c(OC)c1` was tested, and the binding (percent of control) was 81.8%.
Work on `COc1cccc(/C=N/Nc2ccc(Cl)nn2)c1` yielded a binding (percent of control) of 98.6%.
For `Cc1ccc(NC(=O)c2sc3nc(N)c(C#N)cc3c2N)cc1`, the binding (percent of control) was 99.5%.
Work on `Cc1ccc(NC(=O)CN(C)Cc2ccc(F)cc2)c([N+](=O)[O-])c1` yielded a binding (percent of control) of 93.5%.
`COc1ccc(CCNC(=O)CN(c2ccccc2)S(=O)(=O)c2ccccc2)cc1` gave a binding (percent of control) of 97.8%.
`CN(C)c1cc[n+](Cc2ccccc2)cc1` gave a binding (percent of control) of 99.9%.
Work on `COc1ccc(NC(=O)CCCOc2ccc(C(C)=O)cc2)cc1S(=O)(=O)N1CCCCC1` yielded a binding (percent of control) of 109%.
In the case of `CN(C)C(CNC(=O)c1cc(Br)c(Br)s1)c1ccco1` (centres undefined), the binding (percent of control) is reported as 99.7%.
`CCC(C(=O)N1CCOCC1)n1c(C(=O)OC)cc2occc21` (centres undefined) gave a binding (percent of control) of 99.3%.
`COc1ccc(-n2ncc3c(SCC(=O)NNC(C)=O)ncnc32)cc1` gave a binding (percent of control) of 102%.
In the case of `Cc1cc(C)n(-c2ccc(Cl)c(C(=O)O)n2)n1`, the binding (percent of control) is reported as 56.1% (active).
For `O=C(c1cc(-c2ccc(Cl)cc2)on1)N1CCN(c2ccccc2)CC1`, the binding (percent of control) was 24.2% (active).
For `COc1ccc(NC(=O)CSc2ncnc3[nH]ncc23)cc1`, the binding (percent of control) was 106%.
Work on `CCC(O)C1CCN(Cc2cn(-c3ccc(OC)cc3)nc2-c2cccc(F)c2)CC1` (centres undefined) yielded a binding (percent of control) of 110%.
Work on `O=C(NNC(=O)c1cccnc1)Nc1ccccc1` yielded a binding (percent of control) of 103%.
`CCOc1cc(/C=N/NC(=O)c2c(C)nc3ccc(Cl)cn23)ccc1O` showed a binding (percent of control) of 108%.
For `C[C@@H]1CN([C@H](C)CO)S(=O)(=O)c2ccc(C#CC3CCCCC3)cc2O[C@H]1CN(C)C(=O)Cc1ccncc1`, the binding (percent of control) was 123%.
`O=C(NCCN1CCOCC1)c1ccc2c(c1)N(Cc1cccc(Cl)c1)C(=O)c1ccccc1S2(=O)=O` gave a binding (percent of control) of 95.8%.
`CC(CNS(=O)(=O)c1ccc(Br)cc1)CN(C)C` (centres undefined) showed a binding (percent of control) of 102%.
Work on `COc1ccc(N2CCN(c3ccc([N+](=O)[O-])nc3)CC2)cc1` yielded a binding (percent of control) of 77.8%.
Molecule `Cc1ccc(NC(=O)c2cc3ccccc3o2)cc1` has a binding (percent of control) of 110%.
With `CN(c1ccccc1)S(=O)(=O)c1ccc(C(=O)NCc2cccnc2)cc1` the binding (percent of control) was 97.8%.
In the case of `Cc1nc(-c2ccc(Cl)cc2)sc1C(=O)NN`, the binding (percent of control) is reported as 110%.
With `CC1CCCN(S(=O)(=O)c2ccc(-c3ccc(=O)[nH]n3)o2)C1` (centres undefined) the binding (percent of control) was 49% (active).
`COc1cc(/C=C/C(=O)N2CCc3ccccc3C2)cc(OC)c1OC` was tested, and the binding (percent of control) was 68.1% (active).
For `O=C(O)c1ccc(S(=O)(=O)c2ccccc2)s1`, the binding (percent of control) was 123%.
For `Cc1ccc(NC(=O)Cn2c(C)csc2=O)cc1`, the binding (percent of control) was 92.9%.
Work on `COc1ccc(S(=O)(=O)N2CCCC(C(=O)Nc3ccc(NC(=O)c4ccccn4)cc3)C2)cc1` (centres undefined) yielded a binding (percent of control) of 101%.
`Cc1cc(Cl)ccc1C(=O)C1CCCN(C(=O)c2ccc3c(c2)OCO3)C1` (centres undefined) showed a binding (percent of control) of 103%.
